This is an account of results in PubChem BioAssay (Tox21).

A number with no mark means an inactive call. A call without a number means that no potency is given here. Activity calls are given as the source filed them. Calls come from the whole dose curve; as a rule, active = well fitted activation curve with a large enough effect in the repeat runs; inconclusive = weak or mixed curves; inactive = flat fitted curve, though single readings scatter.

The nature of the assay: A CellTox Green Cytotoxicity Assay to monitor cytotoxicity in HEK293 cells - 0 hour (AID 1224869). Note: nearly all actives have a fitted effect of over 50% in size. Particulars: CellTox Green fluorescence; series mostly up to 76.8 µM; cytotoxicity: at the top concentration. An excerpt:
National Center for Advancing Translational Sciences [NCATS]
NIH Chemical Genomics Center [NCGC]
U.S. Environmental Protection Agency [EPA]
National Institutes of Environmental Health Sciences [NIEHS]
National Toxicology Program [NTP]
Cell-based models are critical for drug discovery. Determining the natural cytotoxic effects resulting from test compounds is an essential research activity. A CellTox Green Cytotoxicity Assay to monitor cytotoxicity in real time of continues cell culture during 40 hours of the compound treatment was used to screen Tox21 10K library compounds in Hek293 cells. CellTox Green Cytotoxicity Assay is a nonlytic, homogeneous, biofluorescent method to measure cytotoxicity in cell culture after experimental manipulation. The assay system uses a proprietary asymmetric cyanine dye that is excluded from viable cells but preferentially stains the dead cell's DNA. […] Viable cells produce no appreciable increases in fluorescence. Therefore, the fluorescence signal produced by the binding interaction with dead cell DNA is proportional to cytotoxicity.
The mixture of Hek293 cell suspension and reagents were dispensed at 600cells/6 ul/well in 1536-well tissue culture treated black solid bottom plates using a Multidrop dispenser. After the assay plates were incubated at a 37 C/5% CO2 incubator for 5 hours, 23 nL of compounds dissolved in DMSO, positive and negative controls was transferred to the assay plate by a pintool work station. The plates were incubated at 37 C for 40 hours. The fluorescence intensity were measured at 0h, 8h, 16h, 24h, 32h and 40h time points using ViewLux plate reader during compound treatment.
For `CNc1cnn(-c2cccc(C(F)(F)F)c2)c(=O)c1Cl`, the Potency result was “inactive”. The same measure, in the same setting: the result for `Nc1ccc([As](=O)(O)O)cc1` reads “inactive”. Same read-out and setting: the result for `OCC(O)CCl` (stereo not given) reads “inactive”. With `COS(=O)(=O)OC`, the “cytotoxicity” value is -5.16%. Take `CC(C)CCCCCCOC(=O)c1ccccc1C(=O)OCCCCCCC(C)C`: the Potency result is “inactive”. As for `C=CC(=O)OCCCCCC(C)C`, the Potency result was “inactive”. On the same count and under the same terms, in the case of `CN(C)NC(=O)CCC(=O)O` it was “inactive”; in that of `Cc1cccc(N)c1`, “inactive”. Same read-out and setting: the result for `Cc1ccc(O)c(C)c1` reads “inactive”. Same read-out and setting: the result for `CC12CC1(C)C(=O)N(c1cc(Cl)cc(Cl)c1)C2=O` (stereo not given) reads “inactive”; that for `CN1C(=O)CCS(=O)(=O)C1c1ccc(Cl)cc1` (stereo not given), “inactive”. Consider `O=[N+]([O-])c1ccc(Cl)c(Cl)c1`, for which the Potency entry is “inactive”.

Take `CCOP(=S)(OCC)Oc1ccc([N+](=O)[O-])cc1`: the Potency entry was “inactive”. The same measure, in the same setting: in the case of `O=S(=O)(O)OOS(=O)(=O)O` it was “inactive”; in that of `Cc1cc(Cl)ccc1OC(C)C(=O)O` (stereo not given), “inactive”; in that of `Cc1ccc(N)cc1`, “inactive”.

On to `OC[C@@H](O)[C@H]1O[C@@H]2O[C@H](C(Cl)(Cl)Cl)O[C@@H]2[C@H]1O`, for which the Potency result is “inactive”.

In the case of `CCCCC(CC)C(=O)Cl` (stereo not given), the Potency entry is “inactive”. `CSc1nnc(C(C)(C)C)c(=O)n1N`: the Potency entry was “inactive”. `C/C=C/c1ccc2c(c1)OCO2`: the Potency entry was “inactive”. On the same count and under the same terms, the result for `Cc1cc(O)ccc1Cl` reads “inactive”; that for `CC(=O)C1CCOC1=O` (stereo not given), “inactive”.

Take `CCCCCCCCCCCCCCCCCC(=O)O`: the Potency result was “inactive”. On to `CCOP(=S)(OCC)Oc1cc(C)nc(C(C)C)n1`, for which the Potency result is “inactive”. The same measure, in the same setting: in the case of `Clc1cnc(Oc2ccc(Oc3ncc(Cl)cc3Cl)cc2)c(Cl)c1` it was “inactive”; in that of `CN(C)CCC#N`, “inactive”; in that of `CC[N+](=O)[O-]`, “inactive”. On the same count and under the same terms, the result for `O=C(O)c1cc(Oc2ccc(C(F)(F)F)cc2Cl)ccc1[N+](=O)[O-]` reads “inactive”; that for `COC(C)(C)CCCC(C)C/C=C/C(C)=C/C(=O)OC(C)C` (stereo not given), “inactive”; that for `ClCCOCCCl`, “inactive”. On to `CNC(=O)O/N=C/C(C)(C)SC`, for which the Potency entry is “inactive”. Consider `CCSC(=O)N1CCCCCC1`, for which the Potency entry was “inactive”. Consider `Sc1ccccc1`, for which the Potency result was “inactive”. The same measure, in the same setting: in the case of `N#CN=C(N)N` it was “inactive”. On the same count and under the same terms, in the case of `OCc1ccco1` it was “inactive”; in that of `O=[N+]([O-])c1cc([As](=O)(O)O)ccc1O`, “inactive”. On the same count and under the same terms, in the case of `C[C@]12CC[C@H](O)CC1=CC[C@@H]1[C@@H]2CC[C@]2(C)C(=O)CC[C@@H]12` it was “inactive”. For `COc1cc(-c2ccc(N)c(OC)c2)ccc1N`, the Potency entry is “inactive”. Still for that read-out and setting: in the case of `C=CC#N` it was “inactive”; in that of `CNC(=O)O/N=C/C(C)(C)S(C)=O` (stereo not given), “inactive”.
